Screening data deposited in PubChem BioAssay by several laboratories.
NR5A2 inv ag: LRH-1 (NR5A2) inverse agonists, primary screen, cell-based, luminescence, HEK293T, StAR-luciferase reporter; Nuclear receptor subfamily 5 group A member 2 (Homo sapiens), O00482; LRH-1 transfected, 24 h; inhibition, % at 3.6 µM; 0.13% of 360,000 active; AID 602396, 2012;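 active means inhibition above the mean inhibition of all tested compounds plus 3 SD, cut at about 73% in these data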;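 further: 0% = DMSO wells and 100% = reporter-only cells lacking LRH-1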
LGR2 inh: inhibitors of bursicon-induced LGR2 CRE-luciferase signal, primary screen, cell-based, HEK293, CRE-luciferase reporter, bursicon stimulation; inhibition, % at 9.99 µM; Drosophila bursicon receptor LGR2 (rickets); 0.35% of 380,000 active; AID 720647, 2013; bursicon-stimulated, 4 h;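 active means drop in luminescence signal, shown as inhibition above about 50% in the replicate tests, limit read from the data, passing the limit was not always enough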;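 further: agonist challenge used bursicon conditioned medium at about half maximal strength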
NCOA2 inhibitor: inhibition of GAL4-SRC2 driven luciferase reporter, primary screen, SRC2 inhibitor project, cell-based, luminescence; Nuclear receptor coactivator 2 (Homo sapiens), Q15596; HEK293 GAL4-SRC2 luciferase reporter; inhibition, % at 9 µM; 0.17% of 370,000 active; AID 651957, 2012;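 active means inhibition above the mean inhibition of all tested compounds plus 3 SD, set per campaign, cut at about 52% in these data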;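 further: 0% = DMSO treated cells and 100% = cells given Gossypol at 36 µM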
SRC3 inh: SRC3 coactivator transcriptional activity inhibitors, primary screen, cell-based, luminescence; AID 588352, 2011; 0.17% of 360,000 active; inhibition, % at 3.6 µM; Nuclear receptor coactivator 3 (Homo sapiens), Q9Y6Q9; HEK293 GAL4-SRC3 luciferase reporter;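 active means inhibition above a per-campaign cutoff, the mean of all compounds plus 3 SD, cut at about 60% in these data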;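 further: 0% = DMSO-treated cells and 100% = gossypol-treated cells at 36 µM; higher means less SRC3-driven luciferase light from the GAL4 reporter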
NCOA1 inh: SRC1 coactivator transcriptional activity inhibitors, primary screen, cell-based, luminescence; Nuclear receptor coactivator 1 (Homo sapiens), Q15788; HEK293 GAL4-SRC1 luciferase reporter; inhibition, % at 3.6 µM; 0.12% of 360,000 active; AID 588354, 2011;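 active means inhibition above the campaign mean plus 3 SD, with each screening campaign given its own cutoff, cut at about 60% in these data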;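 further: 0% = DMSO treated cells and 100% = gossypol at 36 µM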
* hit, by the source's call; ? = inconclusive; / = no result given; ! = a repeat was not active. Rows were chosen to be rich in hits. Some 0.48% of all compounds tested hit in one or more screens of this group.

SMILES	NR5A2 inv ag	LGR2 inh	NCOA2 inhibitor	SRC3 inh	NCOA1 inh
C(C#CCCCCCCCCC[n+]1ccccc1)#CCCCCCCCCC[n+]1ccccc1	84.7*	/	-9.0	64.5*!	38.3
O=C(O)CSCC(=O)Nc1ccc(C2CCCCC2)cc1	79.6*	28.6	90.6*	74.4*	75.7*
CCC(=O)N(C)C[C@H]1Oc2ncc(-c3ccc(C)cc3)cc2C(=O)N([C@@H](C)CO)C[C@H]1C	/	-24.1	/	/	/
COc1cc(NC(=O)Cn2ncc(Cl)c(Cl)c2=O)c(C)cc1[N+](=O)[O-]	-6.6	104.5*	-38.3	-39.0	-55.4
Nc1ccc2oc(-c3cccc4ccccc34)nc2c1	-12.5	-56.8	55.4*	-18.0	2.7
C/C=C/c1ccc([C@H]2[C@@H](CO)N(C(=O)c3cnccn3)C23CN(C(=O)CC)C3)cc1	/	11.0	/	/	/
COC(=O)c1c(N)sc(C(=O)NCCc2ccccc2)c1C	-14.6	98.0*	43.8	15.7	14.1
C[C@H](CO)N1C[C@H](C)[C@H](CN(C)C(=O)Nc2ccc3c(c2)OCO3)OCc2ccccc2-c2c(n(C)c3ccccc23)C1=O	/	12.8	/	/	/
C[C@@H]1CN([C@H](C)CO)C(=O)c2cccc(NC(=O)c3cnccn3)c2O[C@H]1CN(C)S(=O)(=O)c1ccccc1	/	12.0	/	/	/
Cc1ccc(S(=O)(=O)N(C)C[C@@H]2Oc3ccc(NC(=O)CCCCCC(=O)Nc4ccccc4N)cc3C(=O)N([C@@H](C)CO)C[C@H]2C)cc1	/	9.2	/	/	/
CCOc1ccc(-c2ccc(SCC)nn2)cc1	-161.4	59.0*	-8.6	-55.1	-66.2
CC[n+]1ccc(/C=C2\Sc3ccccc3N2CCCS(=O)(=O)[O-])c2ccccc21	-4.0	15.1	-0.7	5.5	-79.2
Cc1ccc(C)c(N=Nc2ccc(O)c3ncccc23)c1	-2.5	52.0*	17.6	-9.5	13.4
Nc1ncc([N+](=O)[O-])c(N2CCCCCC2)n1	26.7	13.9	44.2	54.0	64.9*
COc1ccc(-c2ccc(SC)nn2)cc1	-108.6	82.9*	-28.8	-51.9	-85.0
Cc1ccc(NC(=O)c2cc(C)n(-c3cccc(C)c3)c2C)cc1	30.4	-65.4	13.4	14.0	22.2
O=C(Nc1nc2c(s1)CCCC2)C1COc2ccccc2O1 (centres undefined)	-30.3	80.0*	11.1	-11.0	-22.6
Cc1cc(C(=O)CSc2nnc(N)s2)c(C)n1Cc1cccs1	-128.2	74.8*	-2.3	-97.6	-82.8
C[C@H](CO)N1C[C@H](C)[C@@H](CN(C)C(=O)C2CCC2)Oc2ncc(-c3cccc(F)c3)cc2C1=O	/	-6.5	/	/	/
O=C1OCCC1Sc1nnc(-c2ccc(Cl)cc2Cl)o1 (centres undefined)	3.0	73.7*	29.3	37.1	11.6
O=C(O)c1ccc(N/N=C/c2ccc(C(F)(F)F)cc2)cc1	-27.9	93.2*	14.0	30.9	-12.4
COC1C=CC=C(C)C(=O)NC2=CC(=O)C(N)=C(CC(C)CC(OC)C(O)C(C)C=C(C)C1OC(N)=O)C2=O (centres undefined)	85.8*	49.9	19.1	75.4*	72.2*
Cc1ccc(S(=O)(=O)Nc2ccc3c(c2)C(=O)N([C@@H](C)CO)C[C@H](C)[C@@H](CN(C)Cc2ccncc2)O3)cc1	/	-2.1	/	/	/
O=C(C[C@@H]1CC[C@@H](NC(=O)CN2CCOCC2)[C@H](CO)O1)NC1CCCCC1	/	-10.3	/	/	/
CCOc1ccc(C(=O)CSCCC(=O)O)cc1	5.3	-11.8	54.6*	22.7	13.0
SMILES	NR5A2 inv ag	LGR2 inh	NCOA2 inhibitor	SRC3 inh	NCOA1 inh
COc1ccc2ccccc2c1/C=N/NC(=O)c1cccc(Br)c1	4.0	5.9	-4.0	1.6	7.1
Cc1noc(C)c1NC(=O)Nc1cccc2c1O[C@@H](CN(C)S(=O)(=O)c1ccccc1)[C@@H](C)CN([C@@H](C)CO)C2=O	/	3.6	/	/	/
CC(C)(C)C(=O)/C(=C/c1ccc(Cl)cc1)n1cncn1	64.7	42.4	61.6*	73.2*	50.3
CC(=O)N1[C@@H]2Cn3c(cccc3=O)[C@H]1[C@@H](C(=O)N[C@H](C)c1ccccc1)[C@@H]2CO	/	-1.3	/	/	/
O=C(Cc1ccncc1)NCC[C@H]1CC[C@H](NC(=O)Nc2cccc(F)c2)[C@@H](CO)O1	/	-5.1	/	/	/
O=C(C[C@H]1CC[C@@H]2[C@H](COC[C@H](O)CN2S(=O)(=O)c2cccc(Cl)c2)O1)Nc1ccccc1	/	2.5	/	/	/
CN(C)c1ccc(/C=N/Nc2nc3ccccc3o2)cc1	-130.0	67.1*	-52.2	-75.5	-116.2
O=C(COc1ccc(Br)cc1Br)NC1CCCC1	-22.9	-58.0	17.0	-35.1	-53.1
COc1ccc(S(=O)(=O)N2CCCCN3[C@H](CO)[C@H](c4ccc(-c5cccnc5)cc4)[C@@H]3C2)cc1	/	58.1*	/	/	/
C[C@H](C(=O)N(C)C[C@@H]1OCc2ccccc2-c2ccccc2C(=O)N([C@H](C)CO)C[C@@H]1C)c1ccccc1	/	-15.1	/	/	/
O=C(CCC1CCCC1)Nc1ccc(C(=O)NCc2cccnc2)cc1	74.2*	8.8	35.7	42.7	42.9
Cc1cc(C(=O)Nc2ccc(Cl)cc2)c(C)n1-c1ccccc1	82.8*	82.0*	75.6*	86.2*	85.0*
COc1ccc2c3c(n(C)c2c1)[C@H](CO)N(CC1CC1)CC31CCN(C(=O)c2ccc(F)cc2)CC1	/	-13.7	/	/	/
Cc1nc(N/N=C/c2ccccn2)sc1C	/	102.3*	49.7	/	/
CC[C@H](CO)Nc1nc(Nc2cccc(Cl)c2)c2ncn(C(C)C)c2n1	42.9	57.7*	9.5	49.0	12.0
COc1ccc(OCc2cccc(C(=O)NN)c2)cc1	-208.7	31.9	-86.9	-115.7	-192.9
O=C(Cn1ncc2c1-c1ccccc1OC2)N1CCN(Cc2ccccc2)CC1	2.3	-1.4	0.2	15.5	9.0
CCCNC(=O)C[C@H]1CC[C@H]2[C@@H](COc3ccc(NC(=O)Nc4ccccc4F)cc3C(=O)N2C)O1	/	-11.0	/	/	/
Cc1ccc(C(=O)NC(=S)Nc2cccnc2Cl)cc1	-154.8	26.4	-47.8	-66.1	-54.5
O=C(O)C[C@H]1CC[C@H](NC(=O)CCN2CCCCC2)[C@H](CO)O1	/	4.0	/	/	/
O=c1c(Cl)c(Cl)cnn1Cc1nnc(-c2ccc(Cl)cc2)o1	-12.2	103.9*	-72.9	-37.1	-37.0
CCCCn1c(CCl)nc2cc(S(=O)(=O)N3CCOCC3)ccc21	10.5	6.2	63.1*	46.1	18.6
Cc1cc(C)c2c(N)c(C(=O)Nc3ncc(C)s3)sc2n1	52.0	/	77.0*	49.4	45.9
COCC(=O)N1C[C@H](C)[C@@H](OC)CN(C)C(=O)c2cc(NC(=O)NC(C)C)ccc2OC[C@@H]1C	/	5.9	/	/	/
CC1CC(C)C(=NNC(N)=O)C(C(O)CC2CCC(=O)NC2=O)C1 (centres undefined)	99.1*	?	57.5*	73.6*	75.5*
C[C@@H]1CCCCO[C@@H](CN(C)S(=O)(=O)c2ccc(F)cc2)[C@H](C)CN([C@H](C)CO)C(=O)c2cc(NC(=O)Nc3ccc(F)cc3)ccc2O1	/	4.1	/	/	/
Cn1c(=O)c2c(nc(CN3CCOCC3)n2CC(=O)c2ccccc2)n(C)c1=O	96.2*	-3.7	18.8	15.6	2.6
